# TRb SRC2 PPI – TRbeta-SRC2 interaction inhibition; P10828; TRbeta-SRC2 peptide binding, fluorescence polarization; receptor liganded with 1 µM T3; Potency, µM (doses to about 106 µM), for inactives: at the top dose activity change, negative = inhibition, hits mostly inhibitors; 0.065% of 280,000 active; AID 1469; active = well fitted inhibition curve with a large enough effect; inconclusive = small, poorly fitted or top-dose-only effect, or effect the other way;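 also: potency is read from the fitted curve at half-maximal effect; plate controls were bound peptide for no effect and peptide without receptor for full effect; nearly all actives have a fitted effect of over 50% in size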
#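 Human TRb LBD (0.6 uM) plus Texas Red-labeled SRC2 peptide (20 nM), 1uM T3, 5% DMSO, 5 hr at ambient temperature. Decreased polarization (555/632 nm) flags inhibition; data normalized to free and bound peptide controls.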
# RGS12 GoLoco inh – RGS12 GoLoco-Gai1 interaction inhibition; 0.44% of 230,000 active; Gai1:RGS12 GoLoco peptide FP, rhodamine, 10 min; AID 880; P63096; Potency, µM (highest dose often 61.6 µM), for the others: at the highest dose activity, negative = inhibition, usual class: inhibitors; active = well fitted inhibition curve with a large enough effect, not every such curve was filed as active; inactive = no such curve, though single readings can be large or run the other way; also: potency is read from the fitted curve at half-maximal effect; % is scaled to controls: 0 for no effect and ±100 for the full control effect; nearly all actives have a fitted effect of over 30% in size
# Menin MLL FP FL – menin-MLL binding inhibition, fluorescein peptide. FP activity change, % at 61.4 µM. AID 1766. 290,000 tested, under 10 active. Fluorescence polarization, fluorescein-MLL peptide displacement from menin; active = well fitted curve in the direction sought with a large enough effect in the polarisation, not every such curve was filed as active; inconclusive = small, poorly fitted or top-dose-only effect, or effect the other way, or a change in a side signal; inactive = no such curve, though single readings can be large or run the other way; the % refers to the polarisation; also: % of control where 0% means no effect
# CXXC DNA block – inhibitors of human MLL CXXC domain-DNA interaction. Q03164. MLL-CXXC / FITC-HOXA9 DNA fluorescence polarization. Potency, µM (highest dose often 115 µM), for inactives: at the top dose activity change, negative = inhibition, hits mostly inhibitors. 0.037% of 290,000 active; active = well fitted inhibition curve with a large enough effect in the polarisation, with a control signal flat, not every such curve was filed as active; inconclusive = small, poorly fitted or top-dose-only effect, or effect the other way, or a change in a side signal; inactive = no such curve, though single readings can be large or run the other way; the % refers to the polarisation; also: potency is read from the fitted curve at half-maximal effect
#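 Fluorescence polarization: 7 uM MLL-CXXC (stock) preincubated 5 min with compounds, then 50 nM fluorescein-HOX-A9 DNA (stock) added; 30 min ambient. Buffer 50 mM Tris-HCl pH 7.5, 50 mM NaCl, 1 mM DTT, 0.05% BSA.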
# Menin MLL FP TR – displaces Texas Red mutant MLL peptide from human menin; O00255; 0.23% of 270,000 active; Potency, µM (doses to about 61.6 µM), for inactives: at the top dose FP activity change, negative = inhibition, most hits filed as inhibitors; Menin + Texas Red MLL mutant peptide, fluorescence polarization; AID 1768; active = well fitted inhibition curve with a large enough effect in the polarisation, with a control signal flat, not every such curve was filed as active; inconclusive = small, poorly fitted or top-dose-only effect, or effect the other way, or a change in a side signal; inactive = no such curve, though single readings can be large or run the other way; the % refers to the polarisation; also: potency is read from the fitted curve at half-maximal effect; % of control where 0% means no effect
# TexasRed fluor – counter-screen for TRb-SRC2 inhibitors: fluorescence interference. TRb/SRC2 Texas Red total fluorescence interference. Potency, µM (series often up to 106 µM), for inactives: top-dose fluorescence change, negative = quenching. 0.29% of 280,000 active. AID 1479; active = well fitted curve in either direction with a large enough effect; inconclusive = small, poorly fitted or top-dose-only effect; also: potency is read from the fitted curve at half-maximal effect; % is scaled to controls: 0 for no effect and ±100 for the full control effect
#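 Flags fluorescent or light-absorbing compounds by total fluorescence, S + 2P, at 555 nm excitation and 632 nm emission. Mixture: 20 nM Texas Red SRC2 peptide, 0.6 uM human TRb LBD, 1 uM T3, 5% DMSO; compound exposure 5 h at ambient temperature.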
# Numbers without * were called inactive; ? = inconclusive; . = no result given; ! = not active in a repeat; [ ] = remark or other dose. A selection: hits, their analogues and other compounds. The true share with any hit is near 0.5%.
SMILES,TRb SRC2 PPI,RGS12 GoLoco inh,Menin MLL FP FL,CXXC DNA block,Menin MLL FP TR,TexasRed fluor
O=C(O)c1ccccc1SCC(=O)N1c2ccccc2Sc2ccccc21,-18.5%[53 µM],31.1%,6.5,-10.5%,26.8%,0.0891µM*[quencher]
O=C(CCN1CCN(CCO)CC1)N1c2ccccc2Sc2ccc(C(F)(F)F)cc21,0.3%,.,-4.3,4.2%,?,-3.3%
COC(=O)N(OC)c1ccccc1COc1ccn(-c2ccc(Cl)cc2)n1,-4.8%[201 µM],.,.,.,.,2.4%[201 µM]
C=C1N2CCC(CC2)C1(O)c1ccc(C)cc1 (configuration not stated),2.4%,-14.9%,2.5,5.6%,-0.5%,2.8%
CC(=O)[O][Hg][c]1ccccc1,-8.2%[201 µM],1.58µM*!,-8.1,6.3%,-0.4%,2.6%[201 µM]
CCOc1nc(C(Cl)(Cl)Cl)ns1,-10.4%[201 µM],.,.,.,.,-3.8%[201 µM]
CN1C(=O)C(=Cc2ccc(N3CCCCC3)o2)C(=O)N(C)C1=S,?,254.8%,?,84.1%,25.1µM*,15.1%
CCOP(=O)(OCC)Oc1ccc([N+](=O)[O-])cc1,6.9%[201 µM],.,.,.,.,-4.2%[201 µM]
Cc1ccc(/C=C2\C(=O)NC(=S)N(c3ccccc3F)C2=O)s1,1.5%,317.6%,?,-23.2%,?,-3.1%
O=C(O)CN1CCN(CC(=O)O)CC(=O)[O][Hg][O]C(=O)C1,.,0.447µM*,.,.,.,.
O=C1NC(=O)N(c2cccc(Cl)c2)C(=O)/C1=C\c1ccc(Sc2nc3ccccc3[nH]2)o1,?,-42.5%,?,?,?,22.4µM*[fluorescent]
CCOP(=O)(NC(C)C)Oc1ccc(S(C)(=O)=O)c(C)c1 (configuration not stated),-1.2%[201 µM],.,.,.,.,-2.7%[201 µM]
CC/C(=N\OC/C=C/Cl)C1=C(O)CC(C2CCOCC2)CC1=O (configuration not stated),-0.4%[201 µM],.,.,.,.,1.9%[201 µM]
CN(N=O)c1ccc(O)c(O)c1,-27.8%,4.47µM*,-4.5,?,?,?
O=C(Nc1ccc(F)cc1F)c1cccnc1Oc1cccc(C(F)(F)F)c1,-2.0%,2.7%,-0.9,1.2%,31.6µM*,1.7%
COc1c(O)c2c(=O)cc(OC)c3c4c(OC)cc(=O)c5c(O)c(OC)c(C[C@@H](C)OC(=O)c6ccccc6)c(c(c1C[C@@H](C)OC(=O)Oc1ccc(O)cc1)c23)c54,-28.3%,15.8µM*,.,.,.,?
CCN(CC)c1ccc(C=C2C(=O)N(C)C(=S)N(C)C2=O)o1,3.2%,203.1%,?,94.3%,7.8%,1.9%
CC(=O)O[C@H]1C(=O)[C@@]2(C)C([C@H](OC(=O)c3ccccc3)[C@]3(O)C[C@H](OC(=O)[C@H](O)[C@@H](NC(=O)c4ccccc4)c4ccccc4)C(C)=C1C3(C)C)[C@]1(OC(C)=O)CO[C@@H]1C[C@@H]2OC(=O)[C@H](C)NC(=O)c1ccc(-c2c3ccc(=O)cc-3oc3cc(O)ccc23)c(C(=O)O)c1 (some centres not stated),-1.3%[11.2 µM],2µM*,?,.,13.1%[11.7 µM],19.8%[11.2 µM]
CC1(C)[C@H](C(=O)O[C@H](C#N)c2cccc(Oc3ccccc3)c2)[C@@H]1/C=C(\Cl)C(F)(F)F,3.0%[201 µM],.,.,.,.,0.9%[201 µM]
Cc1cc(C(C#N)c2ccc(Cl)cc2)c(Cl)cc1NC(=O)c1cc(I)cc(I)c1O (configuration not stated),?,.,?,?,?,44.7µM*[quencher]
CCN1C(=O)C(=C/C=C/c2ccco2)C(=O)N(CC)C1=S,?,-54.8%,?,?,?,28.2µM*[fluorescent]
C[C@@H]1O[C@H](C[N+](C)(C)C)C[C@H]1O,5.4%,8.2%,1.5,-4.2%,-4.8%,0.7%
O=C(O)CCn1cc(C=C2C(=O)NC(=S)NC2=O)c(-c2cc3ccccc3oc2=O)n1,7.6%,140.2%,?,14.3%,11.2%,-0.6%
CC1CC[C@@]2(NC1)OC1CC3C4CC[C@@H]5CC(O)CC[C@@]5(C)C4CC[C@]3(C)C1C2C (some centres not stated),-1.3%,31.6µM*,1.8,-3.0%,-23.2%,-1.5%
CCCCOP(=O)(O)OCCCC,6.5%[201 µM],.,.,.,.,2.5%[201 µM]

# Screening data: PubChem BioAssay, National Center for Advancing Translational Sciences (NCATS)
